Inconclusive results are not listed. Values without a mark were called inactive. The source made the active and inactive calls. Calls follow the shape of the dose curve; as a rule, active = well fitted cell-killing curve with a large enough effect in the repeat runs; inconclusive = weak or mixed curves, or effect the other way; inactive = flat fitted curve, though single readings scatter.
test: qHTS assay to identify small molecule agonists of the constitutive androstane receptor (CAR) signaling pathway - cell viability counter screen (AID 1224836); conditions: HepG2-CYP2B6-hCAR viability, CellTiter-Fluor, 23 h, PK11195 added to every well; series mostly up to 92.4 µM; also: nearly all actives have a fitted effect of over 45% in size
Description: U.S. Tox21 Program National Center for Advancing Translational Sciences [NCATS] NIH Chemical Genomics Center [NCGC] U.S. Environmental Protection Agency [EPA] National Institutes of Environmental Health Sciences [NIEHS] National Toxicology Program [NTP] U.S. Food and Drug Administration [FDA] Tox21 Assay Overview: The constitutive androstane receptor (CAR) is a nuclear receptor which regulates multiple drug metabolizing enzymes (DMEs) and transporters. Activating CAR will generally increase the transcription and subsequent translation of CYP2B6 and CYP3A4. These two DMEs represent about 50% of the drug metabolizing potential in the body. […] Recently, there have also been studies performed indicating CARs role in energy metabolism and cancer therapy. Therefore, inducing CARs activity could have a potential effect on diabetes and cancer. Identifying environmental toxins and compounds which modulate CAR, through the use of the Tox21 10K compound collection, will be an important step in determining the toxicity and potential therapeutic effects these factors will have on the human body. To differentiate true CAR agonists from cytotoxic substances, the assay is multiplexed with a cell viability assay.
Tox21 Assay Protocol Summary: A double-stable (hCAR and CYP2B6-2.2kb) transfected cell line, derived from human hepatoma (HepG2) cells, was utilized for the duration of the quantitative high-throughput screens. The HepG2-CYP2B6-hCAR cells were dispensed at 2500 cells/4 uL/well in 1536-well white solid bottom plates using a Multidrop Combi. After the assay plates were incubated at 37 C/5% CO2 for 4 hrs, 23 nL of compounds at 15 concentrations (from 5-48 columns) or positive control (from 1 to 4 columns) were transferred to the assay plates using a Pintool station. One uL of PK11195 (final concentration = 0.75 uM) was added, using a Flying Reagent Dispenser, inside each well. After a 23 hr incubation period at 37 C/5% CO2, 1 uL of CellTiter-Fluor reagent was added into each well of the assay plates using a Flying Reagent Dispenser. The fluorescence intensity in the plates was then measured using a ViewLux plate reader.
% is scaled to controls: 0 for no effect and ±100 for the full control effect.

| SMILES | outcome | viability change, negative = cytotoxic |
| --- | --- | --- |
| CN1C(CCl)Nc2cc(Cl)c(S(N)(=O)=O)cc2S1(=O)=O (stereo not given) | inactive |  |
| CC(=O)c1c(C)cc(C(C)(C)C)cc1C | inactive |  |
| CN(C)CCC[C@@]1(c2ccc(F)cc2)OCc2cc(C#N)ccc21 | inactive |  |
| O=C1Nc2ccccc2C1=O | inactive |  |
| C=CC(=O)OCCOCCOCC | inactive |  |
| CC(C)C(C)C | inactive |  |
| CC(CN1CC(=O)NC(=O)C1)N1CC(=O)NC(=O)C1 (stereo not given) | inactive |  |
| O=CN1CCCCC1 | inactive |  |
| CC[N+](C)(CC)CC | inactive |  |
| COC(=O)C(c1ccccc1Cl)N1CCc2sccc2C1 (stereo not given) | inactive |  |
| CC(C)(C)C(=O)CCc1ccc(Cl)cc1 | inactive |  |
| CN(C)CCc1c[nH]c2ccc(C[C@H]3COC(=O)N3)cc12 | inactive |  |
| c1cc2ccc3ccc4ccc5cccc6c(c1)c2c3c4c56 |  | 2.84% [at 3.27 µM] |
| CCCC(=O)CC | inactive |  |
| CCCc1ncc(C(=O)O)s1 | inactive |  |
| C=CCCCCCCCCOC(C)=O | inactive |  |
| CCCCc1ccc(Cl)cc1 | inactive |  |
| N=C(N)N1CCc2ccccc2C1 |  | -1.33% [at 8.39 µM] |
| COc1ccccc1N1CCN(CC(O)COc2cc(OC)c(OC)c(OC)c2)CC1 (stereo not given) | inactive |  |
| CN(C)CCCN(C)C |  | -1.97% [at 8.39 µM] |

| SMILES | outcome | viability change, negative = cytotoxic |
| --- | --- | --- |
| C/C(Cl)=C/CCl | inactive |  |
| CC(C)C[P+](C)(CC(C)C)CC(C)C | inactive |  |
| Cc1ccc(NC(N)=O)cc1 | inactive |  |
| O=P(O)(O)C(O)(Cc1cccnc1)P(=O)(O)O | inactive |  |
| COC(=O)N/N=C/c1c[n+]([O-])c2ccccc2[n+]1[O-] | inactive |  |
| CN(C)c1cc(NC(=O)CNC(C)(C)C)c(O)c2c1C[C@H]1C[C@H]3[C@H](N(C)C)C(=O)C(C(N)=O)=C(O)[C@@]3(O)C(=O)C1=C2O | inactive |  |
| C=COCCCCO | inactive |  |
| CCCCNCC | inactive |  |
| Cc1ccccc1OCC(=O)O | inactive |  |
| CC(=O)c1ccc(O)c(C(N)=O)c1 | inactive |  |
| CCOC(=O)COc1ccc2c(C)c(CCN(CC)CC)c(=O)oc2c1Cl | inactive |  |
| CCCCCCC(=O)c1ccccc1 | inactive |  |
| C=CCn1cc[n+](C)c1 | inactive |  |
| CCCCC(O)/C=C(C)/C=C/C=C/C(=O)N1CCCC1=O (stereo not given) | inactive |  |
| CNCCc1ccccn1 | inactive |  |
| CCCCC(CC)CCC(CC(C)C)OS(=O)(=O)O (stereo not given) | inactive |  |
| N#CC1(N)CCCCC1 | inactive |  |
| BrCCOc1ccccc1 | inactive |  |
| CCCCCCCCCCCC(C)=O | inactive |  |
| CC(C)OCCO | inactive |  |

From PubChem BioAssay (Tox21)
